From PubChem BioAssay (EPA / NIEHS)
Results filed as inconclusive are left out. Active and inactive are the calls of the source. The calls were made as follows: active = hit-call score of the fitted dose curve at least 0.9, where 1 is the maximum; inconclusive = response in the unintended direction; inactive = score below 0.9.

Assays:
[1] = target: human Neurokinin, NK2 Receptor, TACR2 (gene 6865) (UniProt P21452); assay: NVS_GPCR_hNK2: NovaScreen (NVS) G Protein-Coupled Receptor Assay for human Neurokinin, NK2 Receptor (AID 2283278);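 also: actives reduce bound radioligand signal relative to DMSO baseline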
Summary of the method: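 Cell-free radioligand binding using receptor protein extracted from CHO cells; readings taken 4 hours after chemical dosing by filter-based scintillation counting. Primary screen ran single concentration (25 uM) in duplicate; actives followed up in concentration series, loss-of-signal versus DMSO baseline.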

[2] = test system: rabbit Platelet Activating Factor Receptor (PAF), gene 100354046; assay: NVS_GPCR_rabPAF: NovaScreen (NVS) G Protein-Coupled Receptor Assay for rabbit Platelet Activating Factor Receptor (PAF) (AID 2283287)
Summary of the method: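 Rabbit platelet membrane preparation; radioligand displacement read by filter-based scintillation counting 1 h after dosing, loss of signal versus DMSO. Primary screen in duplicate at 25 uM, actives followed up in concentration series.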

[3] = target: human Orphanin, Opioid Related Nociceptin Receptor 1 (ORL1), OPRL1 (gene 4987) (UniProt P41146); assay: NVS_GPCR_hORL1: NovaScreen (NVS) G Protein-Coupled Receptor Assay for human Orphanin, Opioid Related Nociceptin Receptor 1 (ORL1) (AID 2283283)
Summary of the method: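 Cell-free binding using HEK293-derived receptor protein: radioligand displacement measured by filter scintillation 1 hour after dosing. Primary testing at 25 uM in duplicate, followed by singleton concentration series up to 50 uM; DMSO served as negative control.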

[4] = target: mouse Cholecystokinin, CCK1 Receptor (CCKA), Cckar (gene 12425) (UniProt O08786); assay: NVS_GPCR_mCCKAPeripheral: NovaScreen (NVS) G Protein-Coupled Receptor Assay for mouse Cholecystokinin, CCK1 Receptor (CCKA) (AID 2283285)
Summary of the method: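 Chemicals were first screened in duplicate at 25 uM, with those meeting threshold (e.g., 30% inhibition) retested in singleton concentration series to 50 uM maximum. Binding of radioligand to mouse pancreatic membranes was read after 2 h by filtration and scintillation counting.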

[5] = test system: 5-hydroxytryptamine receptor 2C (pig); assay: NVS_GPCR_p5HT2C: NovaScreen (NVS) G Protein-Coupled Receptor Assay for pig Serotonin, 5-Hydroxytryptamine Receptor 2C (5HT2C) (AID 2283288)
Summary of the method: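 Radioligand displacement on membranes from pig choroid plexus, detected by filter scintillation counting after 1 h. Tested first at a single 25 uM in duplicate, then in concentration-response for actives; DMSO served as baseline.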

[6] = target: rat Adrenergic, Alpha 1, Non-selective Receptor (Adra1), Adra1a (gene 29412) (UniProt P43140); assay: NVS_GPCR_rAdra1_NonSelective: NovaScreen (NVS) G Protein-Coupled Receptor Assay for rat Adrenergic, Alpha 1, Non-selective Receptor (Adra1) (AID 2283289)
Summary of the method: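 Chemicals first screened in duplicate at 25 uM, then actives tested in concentration series up to 50 uM. Binding measured as displacement of radioligand from rat forebrain membrane receptors, 1 h, filtration with scintillation readout; DMSO baseline.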

[7] = target: rat Serotonin, 5-Hydroxytryptamine Receptor 1 (5HT1), Non-Selective Binding, Htr1a (gene 24473) (UniProt P19327); assay: NVS_GPCR_r5HT1_NonSelective: NovaScreen (NVS) G Protein-Coupled Receptor Assay for rat Serotonin, 5-Hydroxytryptamine Receptor 1 (5HT1), Non-Selective Binding (AID 2283286)
Summary of the method: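 Binding of a radioligand to rat cortex membranes is read by filtration and scintillation counting after 1 h. Compounds were screened at 25 uM in duplicate. Actives were then titrated to a top of 50 uM. DMSO is the baseline.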

[8] = target: human Thromboxane A2 Receptor (TXA2), TBXA2R (gene 6915) (UniProt P21731); assay: NVS_GPCR_hTXA2: NovaScreen (NVS) G Protein-Coupled Receptor Assay for human Thromboxane A2 Receptor (TXA2) (AID 2283282);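 also: actives reduce bound radioligand signal relative to DMSO baseline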
Summary of the method: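 Filter scintillation counting of bound radioligand, human platelet protein, 1 h exposure. Single-concentration duplicates (25 uM) first, concentration-response follow-up for actives. Binding loss scored against DMSO baseline.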

human Thromboxane A2 Receptor (TXA2), TBXA2R (gene 6915), sequence (P21731 whole entry, looked up): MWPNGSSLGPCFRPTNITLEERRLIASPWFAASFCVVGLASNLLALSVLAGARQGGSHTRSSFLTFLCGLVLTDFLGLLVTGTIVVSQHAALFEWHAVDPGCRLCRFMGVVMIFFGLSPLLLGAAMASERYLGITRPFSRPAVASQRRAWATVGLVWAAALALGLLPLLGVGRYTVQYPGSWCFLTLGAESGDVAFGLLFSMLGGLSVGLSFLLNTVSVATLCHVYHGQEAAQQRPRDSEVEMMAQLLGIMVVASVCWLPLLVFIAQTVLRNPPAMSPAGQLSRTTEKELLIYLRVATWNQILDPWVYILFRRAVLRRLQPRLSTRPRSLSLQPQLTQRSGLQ
mouse Cholecystokinin, CCK1 Receptor (CCKA), Cckar (gene 12425), sequence (O08786 whole entry, looked up): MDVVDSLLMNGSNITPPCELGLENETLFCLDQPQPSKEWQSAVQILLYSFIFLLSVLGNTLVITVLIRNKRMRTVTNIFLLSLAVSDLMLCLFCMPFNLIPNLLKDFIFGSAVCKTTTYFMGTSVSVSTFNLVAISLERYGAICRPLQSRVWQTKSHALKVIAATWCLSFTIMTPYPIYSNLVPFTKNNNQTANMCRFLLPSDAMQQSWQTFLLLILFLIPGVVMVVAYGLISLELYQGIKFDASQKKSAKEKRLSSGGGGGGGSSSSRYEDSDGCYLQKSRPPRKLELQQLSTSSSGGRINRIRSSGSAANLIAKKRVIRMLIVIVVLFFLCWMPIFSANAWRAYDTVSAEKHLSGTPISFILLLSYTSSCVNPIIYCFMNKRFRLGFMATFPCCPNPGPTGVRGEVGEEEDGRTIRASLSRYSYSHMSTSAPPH
rat Adrenergic, Alpha 1, Non-selective Receptor (Adra1), Adra1a (gene 29412), sequence (P43140 whole entry, looked up): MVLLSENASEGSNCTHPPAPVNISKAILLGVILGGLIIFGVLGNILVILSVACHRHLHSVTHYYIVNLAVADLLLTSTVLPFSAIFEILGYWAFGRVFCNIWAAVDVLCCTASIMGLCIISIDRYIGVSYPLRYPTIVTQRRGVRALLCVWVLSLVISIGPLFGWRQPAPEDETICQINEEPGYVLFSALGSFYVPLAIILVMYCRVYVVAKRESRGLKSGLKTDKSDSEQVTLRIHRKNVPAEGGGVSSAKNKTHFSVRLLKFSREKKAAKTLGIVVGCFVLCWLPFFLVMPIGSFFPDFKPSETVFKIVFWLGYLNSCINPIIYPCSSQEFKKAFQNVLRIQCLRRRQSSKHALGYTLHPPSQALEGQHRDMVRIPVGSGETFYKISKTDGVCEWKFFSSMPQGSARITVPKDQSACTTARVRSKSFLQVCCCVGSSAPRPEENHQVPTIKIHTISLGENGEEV
human Neurokinin, NK2 Receptor, TACR2 (gene 6865), sequence (P21452 whole entry, looked up): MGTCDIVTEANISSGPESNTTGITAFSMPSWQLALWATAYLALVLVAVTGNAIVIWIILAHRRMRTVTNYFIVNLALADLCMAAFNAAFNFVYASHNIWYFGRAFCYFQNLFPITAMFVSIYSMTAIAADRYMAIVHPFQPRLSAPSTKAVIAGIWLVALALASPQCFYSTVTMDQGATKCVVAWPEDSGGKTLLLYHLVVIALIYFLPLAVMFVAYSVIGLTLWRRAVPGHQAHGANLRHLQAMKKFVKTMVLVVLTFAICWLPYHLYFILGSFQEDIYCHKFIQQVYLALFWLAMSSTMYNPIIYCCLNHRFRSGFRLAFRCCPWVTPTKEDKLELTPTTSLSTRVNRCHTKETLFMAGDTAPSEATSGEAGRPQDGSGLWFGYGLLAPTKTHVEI
rat Serotonin, 5-Hydroxytryptamine Receptor 1 (5HT1), Non-Selective Binding, Htr1a (gene 24473), sequence (P19327 whole entry, looked up): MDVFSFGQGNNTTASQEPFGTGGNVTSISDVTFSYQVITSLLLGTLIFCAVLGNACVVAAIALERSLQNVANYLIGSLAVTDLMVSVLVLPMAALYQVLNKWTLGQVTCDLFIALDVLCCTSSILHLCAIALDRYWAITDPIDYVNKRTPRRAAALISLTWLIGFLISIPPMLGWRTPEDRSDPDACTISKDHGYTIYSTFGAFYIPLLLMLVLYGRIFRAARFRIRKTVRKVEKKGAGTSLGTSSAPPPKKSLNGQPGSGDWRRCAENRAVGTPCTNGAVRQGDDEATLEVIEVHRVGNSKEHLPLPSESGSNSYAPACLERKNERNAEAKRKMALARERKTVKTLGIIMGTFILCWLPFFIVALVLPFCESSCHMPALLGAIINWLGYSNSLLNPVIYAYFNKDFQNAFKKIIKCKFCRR
human Orphanin, Opioid Related Nociceptin Receptor 1 (ORL1), OPRL1 (gene 4987), sequence (P41146 whole entry, looked up): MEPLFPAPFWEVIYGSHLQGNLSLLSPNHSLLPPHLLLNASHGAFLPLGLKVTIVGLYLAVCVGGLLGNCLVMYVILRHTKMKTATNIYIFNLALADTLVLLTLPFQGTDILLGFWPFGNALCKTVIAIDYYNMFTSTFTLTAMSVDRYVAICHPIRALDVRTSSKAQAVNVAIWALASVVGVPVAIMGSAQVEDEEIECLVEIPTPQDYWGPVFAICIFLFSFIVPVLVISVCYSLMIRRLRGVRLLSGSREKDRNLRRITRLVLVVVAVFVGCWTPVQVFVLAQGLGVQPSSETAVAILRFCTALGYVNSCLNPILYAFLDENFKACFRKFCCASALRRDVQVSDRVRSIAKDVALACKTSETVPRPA

`Cc1oc2c(NC(=O)c3c(Cl)cccc3Cl)cccc2c1C(C)(C)O` was tested. Which outcome [1] did it give?
Its outcome is “inactive”.

And the AC50 [2]?
Its AC50 is 5.98 µM (active).

Which AC50 [1] does the source give for `CN(C)c1ccc(C(=C2C=CC(=[N+](C)C)C=C2)c2ccc(N(C)C)cc2)cc1` here?
The AC50 was 3.82 µM (active).

What about the AC50 [3] of the same compound?
The AC50 was 21.8 µM (active).

And the AC50 [4]?
The AC50 was 10.8 µM (active).

What about the AC50 [5] of the same compound?
The AC50 was 18.5 µM (active).

What about the AC50 [6] of the same compound?
Its AC50 is 4.81 µM (active).

`CC1=CC(=O)/C(=C(/C)O)C(=O)O1` was tested. Which outcome [7] did it give?
Its outcome is “inactive”.

Which AC50 [5] does the source give for `CCCCOC(=O)c1ccc(O)cc1` here?
Its AC50 is 25 µM (active).

With `Cc1cc(F)ccc1-c1cc(N2CC[C@@H](O)[C@H]2CO)ncc1N(C)C(=O)C(C)(C)c1cc(C(F)(F)F)cc(C(F)(F)F)c1` as the compound, how does the AC50 [1] read?
Its AC50 is 0.181 µM (active).

What about the AC50 [4] of the same compound?
The AC50 was 4.08 µM (active).

What about the AC50 [2] of the same compound?
The AC50 was 1.38 µM (active).

And the AC50 [6]?
The AC50 was 20.4 µM (active).

With `O=C1O[C@H]([C@@H](O)CO)C(O)=C1O` as the compound, how does the AC50 [8] read?
Its AC50 is 8.76 µM (active).

For `CCCCCCCCOc1ccc(C(=O)c2ccccc2)c(O)c1`, which AC50 [8] is on record?
Its AC50 is 25 µM (active).

How did the outcome [1] turn out when `O=CCCCC=O` was run?
The outcome was “inactive”.

For `O=c1c(-c2ccc(O)cc2)coc2cc(O)cc(O)c12`, which outcome [6] is on record?
The outcome was “inactive”.

Which AC50 [1] does the source give for `NCc1cccc(C2CCN(C(=O)c3ccc(C#Cc4ccccc4F)o3)CC2)c1` here?
Its AC50 is 2.9 µM (active).

What about the AC50 [4] of the same compound?
The AC50 was 13.6 µM (active).

What about the AC50 [7] of the same compound?
The AC50 was 4.96 µM (active).

What about the AC50 [2] of the same compound?
The AC50 was 9.21 µM (active).

And the AC50 [5]?
The AC50 was 8.02 µM (active).

What about the AC50 [6] of the same compound?
Its AC50 is 21.5 µM (active).

With `CCN(CC)C(=O)c1cc(S(=O)(=O)Cc2ccccc2)c(N2CCC(c3ccccc3)CC2)cc1N(CC)CCN(C)C` as the compound, how does the AC50 [1] read?
Its AC50 is 4.95 µM (active).

What about the outcome [8] of the same compound?
The outcome was “inactive”.

What about the AC50 [2] of the same compound?
Its AC50 is 10.2 µM (active).

What about the AC50 [5] of the same compound?
Its AC50 is 7.94 µM (active).

`CCCCCCCCOC(=O)c1cc(O)c(O)c(O)c1` was tested. Which AC50 [1] did it give?
Its AC50 is 7.2 µM (active).

For `COc1cc(C(=O)NC2CCN(C)CC2)ccc1Nc1ncc2c(n1)N(C1CCCC1)CC(F)(F)C(=O)N2C`, which outcome [1] is on record?
The outcome was “inactive”.

What about the outcome [7] of the same compound?
Its outcome is “inactive”.

What about the AC50 [2] of the same compound?
Its AC50 is 0.76 µM (active).

And the AC50 [5]?
Its AC50 is 3.34 µM (active).

And the AC50 [6]?
The AC50 was 3.85 µM (active).

`CCCOC(=O)c1cc(O)c(O)c(O)c1` was tested. Which outcome [1] did it give?
The outcome was “inactive”.
